Molecules are shown by their SMILES. The panel holds about 83,000 compounds, 20% with a hit somewhere; the sample as a whole holds those more often.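 Assay: single dose, 48 h. Readout: percent growth (0 = no net growth; negative = cell death). Active: <10.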 Values without a mark were called inactive. Calls of active or inactive are those of the source.

Among the test systems are NCI-H23 lung; NCI-H226 lung; NCI-H322M lung; HOP-62 NSCLC; NCI-H460 lung; HOP-92 NSCLC; NCI-H522 lung; A549/ATCC NSCLC; COLO 205 colon; 786-0 renal.
Common to all, as to assay: NCI-60 one-dose screen, 48 h (100 = growth as untreated, 0 = no growth, -100 = all killed)
Conditions in all cases: 10 µM unless noted

Take `C[C@@H]1C(=O)N(C[C@H](Cc2ccccc2)NC(=O)OCc2ccccc2)[C@]1(Cc1ccccc1)C(=O)OC(C)(C)C`: the growth in the assay with NCI-H23 lung is 71.8%; in the assay with NCI-H226 lung, 62.2%; with NCI-H322M lung it was 86.7%; in the assay on HOP-62 NSCLC it was 80.2%; in the assay on NCI-H460 lung, 66.6%; in the assay on HOP-92 NSCLC, 54.5%. The growth in the assay with NCI-H522 lung is 45%; in the assay with A549/ATCC NSCLC it was 47.2%; in the assay on COLO 205 colon, 62%.

As to `CCNCCNc1cc(-c2ccc(C(F)(F)F)cc2)c(C#N)c2nc3cc(Cl)c(Cl)cc3n12`, the growth with NCI-H23 lung is -76.6% (active); in the assay on NCI-H226 lung, 99.8%; in the assay with NCI-H322M lung, -95.4% (active); in the assay on HOP-62 NSCLC it was -82.4% (active); in the assay with NCI-H460 lung it was -71.6% (active); in the assay on HOP-92 NSCLC, -83.5% (active). Moreover, the results for the growth in the assay with NCI-H522 lung and in the assay on 786-0 renal were -73.3% (active) and -78% (active), respectively.

For `C=C(C)[C@@H]1CC[C@]2(CNCCO)CC[C@]3(C)[C@H](CC[C@@H]4[C@@]5(C)CCC(N)[C@@](C)(CO)[C@@H]5CC[C@]43C)[C@@H]12` (some centres undefined), the growth in the assay with NCI-H23 lung was 46.8%; with NCI-H226 lung, 94.1%; in the assay with NCI-H322M lung, 47.5%; with HOP-62 NSCLC, -53.7% (active); in the assay with NCI-H460 lung, -56.4% (active); in the assay on HOP-92 NSCLC, 38.8%. The figures for the growth in the assay with A549/ATCC NSCLC and in the assay with 786-0 renal were -33.5% (active) and -58.1% (active), respectively.

Consider `COc1ccc(N(C)c2nc(Cl)nc3cnn(C)c23)cc1`, for which the growth with NCI-H23 lung is 34.4%; with NCI-H226 lung, 1% (active); in the assay on NCI-H322M lung, 34.1%; in the assay with HOP-62 NSCLC, 21.9%; in the assay with NCI-H460 lung, 7.51% (active); with HOP-92 NSCLC it was 28.6%. Moreover, the growth was 10.8% in the assay with A549/ATCC NSCLC, 8.74% (active) in the assay with 786-0 renal and -68.3% (active) in the assay with COLO 205 colon.

With `COc1cc(-c2ccc(N=Nc3c(O)c(C(=O)Nc4ccccc4OC)cc4ccccc34)c(OC)c2)ccc1N=Nc1c(O)c(C(=O)Nc2ccccc2OC)cc2ccccc12`, the growth was 93.5% in the assay on NCI-H23 lung; 94.1% in the assay on NCI-H226 lung; 86.8% in the assay with NCI-H322M lung; 80.6% in the assay on HOP-62 NSCLC; 99.6% with NCI-H460 lung; 77.6% in the assay with HOP-92 NSCLC. In addition, the results for the growth in the assay with A549/ATCC NSCLC and with 786-0 renal were 95.6% and 87.2%, respectively.

For `CC[C@@H](C[C@H](CCO)c1ccccc1)c1cc2ccccc2o1`, the growth in the assay on NCI-H23 lung is 92.7%; in the assay with NCI-H226 lung it was 88%; with NCI-H322M lung it was 92.9%; in the assay on HOP-62 NSCLC it was 84.4%; in the assay on NCI-H460 lung, 100%; with HOP-92 NSCLC, 96.8%. The growth was 84.3% with A549/ATCC NSCLC and 91% in the assay with 786-0 renal.

`COC1(CC[C@@H](C)COC2OC(CO)C(O)C(O)C2O)O[C@H]2C[C@H]3[C@@H]4CC=C5C[C@@H](OC6OC(CO)C(OC7OC(C)C(O)C(O)C7O)C(O)C6OC6OC(C)C(O)C(O)C6O)CC[C@]5(C)[C@H]4CC[C@]3(C)[C@H]2[C@@H]1C` (some centres undefined): the growth in the assay with NCI-H23 lung is -63% (active); with NCI-H226 lung, -57.2% (active); in the assay on NCI-H322M lung it was -85.2% (active); in the assay with HOP-62 NSCLC, -83% (active); in the assay with NCI-H460 lung, -90.2% (active); with HOP-92 NSCLC, -62% (active). For the same compound, the results for the growth in the assay on A549/ATCC NSCLC, with 786-0 renal and in the assay with COLO 205 colon were -64.7% (active), -94.3% (active) and -12.2% (active), respectively.

With `O=C1C=CC(=Nc2cc(Br)c(O)c(Br)c2)C=C1`, the growth was 78.1% with NCI-H23 lung; 93.9% with NCI-H226 lung; 105% with NCI-H322M lung; 82.1% in the assay on HOP-62 NSCLC; 109% in the assay on NCI-H460 lung; 29.5% in the assay on HOP-92 NSCLC. For the same compound, the growth in the assay with A549/ATCC NSCLC is 118%; with 786-0 renal it was 70.2%; in the assay on COLO 205 colon it was 113%.

Consider `CC(=O)c1ccc2c(c1)CCN2`, for which the growth was 102% with NCI-H23 lung; 102% in the assay with NCI-H226 lung; 101% with NCI-H322M lung; 96.8% in the assay with HOP-62 NSCLC; 117% in the assay with NCI-H460 lung; 82.5% with HOP-92 NSCLC. The growth with A549/ATCC NSCLC is 98%; in the assay on 786-0 renal, 108%; in the assay on COLO 205 colon it was 102%.

Consider `Cn1nnnc1-c1ccc(N)cc1`, for which the growth in the assay on NCI-H23 lung is 88.7%; in the assay with NCI-H226 lung it was 107%; in the assay with NCI-H322M lung, 92.7%; in the assay with HOP-62 NSCLC it was 95.9%; with NCI-H460 lung, 105%; with HOP-92 NSCLC, 96.3%. Also, the growth was 95.6% with A549/ATCC NSCLC, 93.8% in the assay with 786-0 renal and 110% in the assay on COLO 205 colon.

In the case of `Cc1cccc(-c2cc(O)c(C(=O)N3CCOCC3)s2)c1`, the growth was 55.2% in the assay with NCI-H23 lung; 68% in the assay on NCI-H226 lung; 63.6% in the assay with NCI-H322M lung; 38.3% with HOP-62 NSCLC; 17.7% in the assay with NCI-H460 lung; 73.7% in the assay with HOP-92 NSCLC. Moreover, the growth is 37.7% with A549/ATCC NSCLC, 51.4% in the assay with 786-0 renal and 94.9% with COLO 205 colon.

For the compound `C/C(=N\NC(N)=S)c1nc2ccc(Cl)cc2[nH]1`, the growth with NCI-H23 lung is 75.4%; in the assay on NCI-H226 lung it was 46.3%; in the assay on NCI-H322M lung, 70%; in the assay with HOP-62 NSCLC, 43%; in the assay with NCI-H460 lung, 15.3%; in the assay with HOP-92 NSCLC it was 79.5%. Besides, the growth is 34.4% with A549/ATCC NSCLC, 31.2% in the assay with 786-0 renal and 45% in the assay on COLO 205 colon.

For `Nc1ccc2c(S(=O)(=O)O)ccc(S(=O)(=O)O)c2c1`, the growth is 100% in the assay with NCI-H23 lung; 101% with NCI-H226 lung; 121% in the assay with NCI-H322M lung; 92.3% in the assay on HOP-62 NSCLC; 101% with NCI-H460 lung; 89.1% in the assay on HOP-92 NSCLC. Moreover, the figures for the growth with A549/ATCC NSCLC and in the assay on 786-0 renal were 92.6% and 97.8%, respectively.

Take `Cn1ccnc1C(=O)/C=C/c1ccc(C(=O)Nc2ccc(S(F)(F)(F)(F)F)cc2)cc1`: the growth in the assay on NCI-H23 lung was 17.8%; with NCI-H226 lung, 43.9%; with NCI-H322M lung, 15.4%; in the assay on HOP-62 NSCLC it was 24.4%; in the assay on NCI-H460 lung it was -4.08% (active); in the assay on HOP-92 NSCLC, 95.8%. Besides, the values for the growth in the assay on NCI-H522 lung, with 786-0 renal and in the assay with COLO 205 colon were 42.9%, 15.9% and 9.14% (active), respectively.

`Cc1ccccc1NC(=O)CN(C)C`: the growth in the assay with NCI-H23 lung is 95.7%; in the assay on NCI-H226 lung, 97.9%; in the assay with NCI-H322M lung, 89.9%; with HOP-62 NSCLC it was 97.9%; in the assay with NCI-H460 lung, 113%; with HOP-92 NSCLC it was 123%. Further, the growth in the assay on A549/ATCC NSCLC is 95.7%; in the assay on 786-0 renal, 99.7%.

The values are drawn from PubChem BioAssay (NCI).
